Experimental findings from paper PMC3218832 are described below.

Among the targets are RELARELA (p65 homodimer) (Homo sapiens, UniProt Q04206 1-307); p50p50 homodimer (Homo sapiens, UniProt P19838 7-356); RELB subunit;p50 subunit (Homo sapiens;Homo sapiens, UniProt Q01201;P19838 120-401;7-356).
Holding throughout (experiment): protein binding microarray; high values mean tight binding
Conditions in all cases: dsDNA, one strand shown

The target in the next assay is T1, p52p52 homodimer (Homo sapiens, UniProt Q00653 4-332).
T1 sequence: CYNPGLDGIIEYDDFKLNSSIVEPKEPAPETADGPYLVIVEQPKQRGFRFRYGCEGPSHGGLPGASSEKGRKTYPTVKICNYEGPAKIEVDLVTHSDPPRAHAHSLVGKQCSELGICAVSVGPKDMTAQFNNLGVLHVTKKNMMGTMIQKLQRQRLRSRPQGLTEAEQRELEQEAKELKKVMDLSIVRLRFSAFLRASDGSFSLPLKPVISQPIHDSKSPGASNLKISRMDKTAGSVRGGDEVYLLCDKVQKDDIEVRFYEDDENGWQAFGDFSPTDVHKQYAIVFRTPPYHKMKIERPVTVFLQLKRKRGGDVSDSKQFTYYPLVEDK

Assay [1] addresses RELA (p65) subunit of heterodimer;p50 subunit (Homo sapiens;Homo sapiens, UniProt Q04206;P19838 1-307;7-356).
Assay [2] deals with RELA (p65) subunit of heterodimer;p52 subunit (Homo sapiens;Homo sapiens, UniProt Q04206;Q00653 1-307;4-332).
In a further assay the target is T2, RELB subunit;p52 subunit (Homo sapiens;Homo sapiens, UniProt Q01201;Q00653 120-401;4-332).
T2 sequence 1: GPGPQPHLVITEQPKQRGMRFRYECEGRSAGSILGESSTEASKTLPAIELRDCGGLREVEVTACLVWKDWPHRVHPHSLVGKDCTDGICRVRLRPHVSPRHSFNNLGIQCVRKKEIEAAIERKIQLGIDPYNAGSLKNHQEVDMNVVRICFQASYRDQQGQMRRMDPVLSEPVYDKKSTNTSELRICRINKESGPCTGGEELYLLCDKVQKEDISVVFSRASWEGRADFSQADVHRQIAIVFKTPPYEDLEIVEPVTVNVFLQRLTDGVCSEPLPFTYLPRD
T2 sequence 2: T1 sequence

Assay [3] addresses C-Rel subunit;p50 subunit (Homo sapiens;Homo sapiens, UniProt Q04864;P19838 1-285;7-356).
The target in assay [4] is T3, C-Rel subunit;p52 subunit (Homo sapiens;Homo sapiens, UniProt Q04864;Q00653 1-285;4-332).
T3 sequence 1: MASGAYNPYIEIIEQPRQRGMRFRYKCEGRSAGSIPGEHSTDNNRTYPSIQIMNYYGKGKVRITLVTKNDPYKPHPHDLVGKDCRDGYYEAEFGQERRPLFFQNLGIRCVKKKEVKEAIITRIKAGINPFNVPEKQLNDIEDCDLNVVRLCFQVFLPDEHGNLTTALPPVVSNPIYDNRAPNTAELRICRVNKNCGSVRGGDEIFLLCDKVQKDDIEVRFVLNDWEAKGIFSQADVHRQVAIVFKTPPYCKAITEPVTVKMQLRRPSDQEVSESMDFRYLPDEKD
T3 sequence 2: T1 sequence

p50p50 homodimer, sequence (P19838 7-356): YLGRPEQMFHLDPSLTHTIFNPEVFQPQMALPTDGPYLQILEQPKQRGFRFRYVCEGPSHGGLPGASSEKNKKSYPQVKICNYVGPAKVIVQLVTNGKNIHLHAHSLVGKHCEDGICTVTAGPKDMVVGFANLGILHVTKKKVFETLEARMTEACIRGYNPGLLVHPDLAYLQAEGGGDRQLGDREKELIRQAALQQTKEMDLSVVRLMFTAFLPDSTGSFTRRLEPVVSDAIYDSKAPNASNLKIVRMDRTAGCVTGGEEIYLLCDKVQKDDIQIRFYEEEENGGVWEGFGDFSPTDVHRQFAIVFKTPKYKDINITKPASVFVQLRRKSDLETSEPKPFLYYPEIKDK
RELA (p65) subunit of heterodimer;p50 subunit, sequence (Q04206 1-307, chain 1 of 2): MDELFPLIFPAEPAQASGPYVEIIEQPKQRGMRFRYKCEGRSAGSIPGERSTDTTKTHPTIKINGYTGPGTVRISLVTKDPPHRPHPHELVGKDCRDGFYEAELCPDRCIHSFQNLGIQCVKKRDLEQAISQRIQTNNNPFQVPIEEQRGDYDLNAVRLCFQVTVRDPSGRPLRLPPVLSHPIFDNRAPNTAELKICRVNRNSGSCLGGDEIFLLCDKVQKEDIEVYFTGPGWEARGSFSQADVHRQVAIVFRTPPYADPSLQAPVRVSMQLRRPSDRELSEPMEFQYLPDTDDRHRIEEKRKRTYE
RELA (p65) subunit of heterodimer;p50 subunit, sequence (P19838 7-356, chain 2 of 2): as the sequence (P19838 7-356) above
RELARELA (p65 homodimer), sequence (Q04206 1-307): as the sequence (Q04206 1-307, chain 1 of 2) above

In the case of CAATGGGCCCC, the binding signal with RELARELA (p65 homodimer) was -0.62 z-score; with p50p50 homodimer, -0.565 z-score; with p52p52 homodimer, -0.242 z-score; in assay [1], -0.699 z-score; in assay [2], -0.472 z-score; with RELB subunit;p50 subunit it was -0.379 z-score. In addition, the binding signal was -0.185 z-score with RELB subunit;p52 subunit, -0.565 z-score in [3] and -0.638 z-score in [4].
As for CGAGAATCCCT, the binding signal with RELARELA (p65 homodimer) is -0.154 z-score; with p50p50 homodimer, 0.393 z-score; with p52p52 homodimer, 0.327 z-score; in [1], 0.25 z-score; in assay [2], 0.284 z-score; with RELB subunit;p50 subunit, 0.305 z-score. Also, the binding signal came out at 0.573 z-score with RELB subunit;p52 subunit, 0.277 z-score in assay [3] and 0.32 z-score in assay [4].
As for CGGGGGTCCCT, the binding signal with RELARELA (p65 homodimer) is 0.00646 z-score; in the assay with p50p50 homodimer, 1.14 z-score; with p52p52 homodimer, 0.985 z-score; in assay [1] it was 0.963 z-score; in assay [2], 1.07 z-score; with RELB subunit;p50 subunit, 1.06 z-score. The binding signal with RELB subunit;p52 subunit is 1.23 z-score; in assay [3] it was 0.761 z-score; in [4] it was 0.926 z-score.
For CAATGTCTCCC, the binding signal with RELARELA (p65 homodimer) is -0.338 z-score; in the assay with p50p50 homodimer it was -0.647 z-score; with p52p52 homodimer, -0.276 z-score; in assay [1], -0.405 z-score; in assay [2] it was -0.499 z-score; with RELB subunit;p50 subunit, -0.294 z-score. For the same sequence, the binding signal with RELB subunit;p52 subunit was -0.275 z-score; in [3], -0.53 z-score; in assay [4] it was -0.561 z-score.
Take CGGGAAGCCCT: the binding signal in the assay with RELARELA (p65 homodimer) is 0.636 z-score; with p50p50 homodimer, -0.369 z-score; with p52p52 homodimer it was -0.0378 z-score; in assay [1], -0.188 z-score; in assay [2], 0.0317 z-score; with RELB subunit;p50 subunit it was -0.513 z-score. Also, the binding signal in the assay with RELB subunit;p52 subunit was -0.178 z-score; in assay [3] it was -0.133 z-score; in assay [4], 0.19 z-score.
On to GAGGAATCCCT, for which the binding signal came to 0.176 z-score in the assay with RELARELA (p65 homodimer); 0.599 z-score with p50p50 homodimer; 0.671 z-score with p52p52 homodimer; 0.612 z-score in assay [1]; 0.532 z-score in assay [2]; 0.403 z-score with RELB subunit;p50 subunit. Also, the binding signal in the assay with RELB subunit;p52 subunit is 0.517 z-score; in assay [3], 0.573 z-score; in [4] it was 0.416 z-score.
Take CGATAATTCCC: the binding signal with RELARELA (p65 homodimer) is 2.04 z-score; in the assay with p50p50 homodimer it was 0.948 z-score; with p52p52 homodimer, 0.738 z-score; in assay [1], 1.43 z-score; in [2], 0.974 z-score; with RELB subunit;p50 subunit, 0.871 z-score. Also, the values for the binding signal (with RELB subunit;p52 subunit; in [3]; in assay [4]) were 0.87 z-score, 1.51 z-score and 1.12 z-score, respectively.
As for AGAGGGACCCT, the binding signal in the assay with RELARELA (p65 homodimer) was -0.966 z-score; with p50p50 homodimer, -0.326 z-score; with p52p52 homodimer it was 0.216 z-score; in assay [1], -0.688 z-score; in [2], -0.129 z-score; with RELB subunit;p50 subunit it was -0.226 z-score. In addition, the binding signal with RELB subunit;p52 subunit is -0.0964 z-score; in [3] it was -0.803 z-score; in [4], -0.355 z-score.
Consider AAGTGTTCCCC, for which the binding signal with RELARELA (p65 homodimer) amounted to 0.872 z-score; in the assay with p50p50 homodimer it was 0.916 z-score; with p52p52 homodimer, 0.928 z-score; in assay [1], 1.24 z-score; in assay [2], 0.915 z-score; with RELB subunit;p50 subunit, 1.13 z-score. Further, the binding signal in the assay with RELB subunit;p52 subunit came to 1.14 z-score; in assay [3], 1.33 z-score; in assay [4], 0.844 z-score.
For the sequence AAGAACCCCCT, the binding signal in the assay with RELARELA (p65 homodimer) is -0.175 z-score; in the assay with p50p50 homodimer it was 1.5 z-score; with p52p52 homodimer, 1.86 z-score; in [1] it was 2.09 z-score; in assay [2], 1.57 z-score; with RELB subunit;p50 subunit, 2.18 z-score. For the same sequence, the binding signal with RELB subunit;p52 subunit was 2.07 z-score; in [3], 1.44 z-score; in assay [4], 1.48 z-score.
In the case of CAAGACGCCCT, the binding signal with RELARELA (p65 homodimer) was -0.812 z-score; with p50p50 homodimer, -2.01 z-score; with p52p52 homodimer, -0.745 z-score; in [1], -0.983 z-score; in [2], -0.966 z-score; in the assay with RELB subunit;p50 subunit it was -1.04 z-score. For the same sequence, the binding signal with RELB subunit;p52 subunit is -0.904 z-score; in assay [3] it was -1.34 z-score; in assay [4] it was -0.839 z-score.
As for GAATAGCTCCC, the binding signal in the assay with RELARELA (p65 homodimer) was -0.473 z-score; with p50p50 homodimer, -0.795 z-score; with p52p52 homodimer, -0.577 z-score; in assay [1], -0.627 z-score; in assay [2], -0.84 z-score; with RELB subunit;p50 subunit, -0.753 z-score. The binding signal is -0.873 z-score with RELB subunit;p52 subunit, -1.16 z-score in assay [3] and -0.82 z-score in assay [4].
On to CAAAAGTTCCC, for which the binding signal is 1.7 z-score in the assay with RELARELA (p65 homodimer); 0.79 z-score in the assay with p50p50 homodimer; 0.496 z-score in the assay with p52p52 homodimer; 0.839 z-score in assay [1]; 0.661 z-score in assay [2]; 0.674 z-score with RELB subunit;p50 subunit. Moreover, the values for the binding signal (with RELB subunit;p52 subunit; in assay [3]; in [4]) were 0.512 z-score, 0.746 z-score and 0.598 z-score, respectively.
For GAAATCCTCCT, the binding signal is -0.0844 z-score with RELARELA (p65 homodimer); -0.961 z-score with p50p50 homodimer; -0.613 z-score with p52p52 homodimer; -0.658 z-score in assay [1]; -0.961 z-score in assay [2]; -0.979 z-score in the assay with RELB subunit;p50 subunit. The binding signal with RELB subunit;p52 subunit is -0.866 z-score; in assay [3], -0.982 z-score; in assay [4], -0.715 z-score.
In the case of CGAAGCATCCT, the binding signal in the assay with RELARELA (p65 homodimer) is -1.05 z-score; with p50p50 homodimer it was -3.51 z-score; with p52p52 homodimer, -0.775 z-score; in [1] it was -1.25 z-score; in assay [2], -1.09 z-score; with RELB subunit;p50 subunit, -1.1 z-score. In addition, the binding signal with RELB subunit;p52 subunit is -1.02 z-score; in assay [3], -1.65 z-score; in assay [4], -1 z-score.
